# Assay results reported in the supplement of paper PMC3334620.
# Whole data set: some 33,000 sequences, median “E-score (-0.5 to 0.5)” near -0.016, cut for the highest 2% near 0.3. This is one part of a sample in which the highest values are shown more often than they occur.
# Molecular target: T1, Yer184c (UniProt P39961)
# T1 sequence: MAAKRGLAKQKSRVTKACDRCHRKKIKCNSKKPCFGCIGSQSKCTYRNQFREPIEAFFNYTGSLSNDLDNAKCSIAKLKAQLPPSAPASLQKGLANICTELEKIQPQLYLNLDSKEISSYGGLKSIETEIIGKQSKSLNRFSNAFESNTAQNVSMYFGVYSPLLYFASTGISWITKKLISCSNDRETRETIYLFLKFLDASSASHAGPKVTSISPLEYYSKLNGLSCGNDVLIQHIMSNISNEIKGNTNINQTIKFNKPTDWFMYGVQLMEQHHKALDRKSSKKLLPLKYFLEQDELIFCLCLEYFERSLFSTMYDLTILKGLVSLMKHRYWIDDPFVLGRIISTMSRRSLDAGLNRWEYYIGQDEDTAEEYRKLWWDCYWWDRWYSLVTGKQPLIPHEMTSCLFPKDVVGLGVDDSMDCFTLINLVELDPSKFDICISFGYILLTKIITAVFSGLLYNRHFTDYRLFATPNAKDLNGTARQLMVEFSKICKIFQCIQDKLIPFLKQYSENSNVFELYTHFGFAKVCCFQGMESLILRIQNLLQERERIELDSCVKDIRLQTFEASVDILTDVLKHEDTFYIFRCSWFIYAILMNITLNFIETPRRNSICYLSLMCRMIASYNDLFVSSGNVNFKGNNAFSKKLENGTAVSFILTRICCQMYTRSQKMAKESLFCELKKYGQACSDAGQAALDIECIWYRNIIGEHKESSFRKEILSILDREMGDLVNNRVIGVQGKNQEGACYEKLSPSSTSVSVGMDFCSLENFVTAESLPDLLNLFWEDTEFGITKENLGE
# Test: PBM E-score (8-mer binding enrichment) (E-score (-0.5 to 0.5)); higher = stronger / more preferred TF binding
# Conditions: protein concentration: 100 nM; construct: GST-full length
# Protocol: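 Universal 'all 10-mer' protein binding microarrays (Agilent AMADID 015681) probed with GST-tagged S. cerevisiae TFs (full-length or DBD) made by in vitro transcription/translation (PURExpress), about 100-200 nM. Bound TF was detected with fluorescent anti-GST. Each ungapped 8-mer (which stands for itself and its reverse complement) is scored by the PBM enrichment score (E-score), a modified Wilcoxon-Mann-Whitney statistic from -0.5 to +0.5, computed with the Universal PBM Analysis Suite. Scale: above 0.35 generally sequence-specific binding.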
row,Sequence,PBM E-score
1,CCGGACTA,0.273
2,CGCGGCCG,0.251
3,GTTTGCCA,-0.0315
4,CAAGCCTG,-0.271
5,ACCCGGAG,0.348
6,AAACGCCA,0.089
7,CTCGACCC,-0.118
8,AGCGGATA,0.0602
9,ATTTTAGA,0.0124
10,ATCGGCAA,0.246
11,TCCGGGAA,0.37
12,ATATTTAA,0.306
13,ATTTCCCC,-0.166
14,ACGAGCCG,0.22
15,AAATATGT,0.304
16,ACGGATAG,0.139
17,GCCTTACA,-0.205
18,AGATATCC,0.0863
19,ATATCACC,0.093
20,CGAACACC,0.0223
21,ACCCGGCC,0.255
22,ATTGCGTC,-0.0563
23,AGCGCCGA,0.357
24,CTGGTGTA,-0.234
25,CCCGAGCC,0.155

row,Sequence,PBM E-score
1,AATTCGGT,0.301
2,ATTGGTAG,-0.0488
3,ACTTCTAG,-0.28
4,CGATTTCC,0.214
5,ATTAACCG,0.335
6,ATCAACTA,0.178
7,CAACCGCC,-0.042
8,CACTCGGG,0.0303
9,CCTAAAAA,0.105
10,AGCAGTGC,-0.185
11,AGCCGAAG,0.14
12,TATCTGAA,0.108
13,GTCCGGTA,0.206
14,CGGCATGC,0.272
15,GCTCCAAA,-0.0747
16,AGTCCGGA,0.429
17,ATAGCTGC,0.0565
18,GGTGTTCA,0.0476
19,GGATCCGA,0.242
20,ACCCCGGG,0.263
21,CCTACCAA,0.0704
22,ATCCGGTG,0.353
23,ACTAGCGG,-0.0521
24,AAATCAAA,0.13
25,CACCTTGA,-0.151

row,Sequence,PBM E-score
1,GACCGGAC,0.245
2,CCGGTCGA,0.141
3,AATACCGA,0.165
4,ACTTTTTG,0.154
5,TCCGAGGA,0.196
6,ACAACGGG,0.00646
7,ACACTCGC,0.0547
8,ATTCGCGA,-0.0163
9,CCGAACTA,0.323
10,CGAACACG,0.172
11,ATCCCCGG,0.185
12,TGCAAAAA,0.00535
13,CCGCCAAA,0.14
14,CGAAACCG,0.253
15,CGCAACGA,0.0385
16,AGTTCCGA,0.313
17,GCCCGGGA,0.282
18,AATGTTCG,0.0469
19,AGAGTAAC,0.0419
20,AGTCCGGC,0.289
21,TGGGATAA,-0.0513
22,CGTCCCGA,0.0521
23,CGGGAATA,0.3
24,GCGGGAAC,-0.00769
25,ATATATAA,0.339

row,Sequence,PBM E-score
1,CAATGGAG,-0.164
2,GGCGGCGA,0.0554
3,AATCCGCA,0.101
4,GAGTCGTA,-0.0554
5,CGTCTACC,0.0232
6,CCCGGTAA,0.221
7,AGAGGGGA,-0.286
8,CCCCGGGA,0.119
9,CGCCGGTC,0.228
10,ACTAACGA,0.00902
11,ACAGTAAG,-0.0845
12,CGGTCTCA,0.0469
13,ACGGAATC,0.301
14,GCTATGGA,-0.192
15,TAATCATA,0.157
16,AAACCCGC,0.135
17,GCCGAGAA,0.368
18,ATCTTCGC,-0.0164
19,ATCCTTGC,-0.0624
20,GACTAGTA,-0.12
21,CCACCGGG,-0.00255
22,CGCGGAAA,0.325
23,AGCCCGGG,0.268
24,CCGTCCAA,-0.024
25,AGCCGAGG,0.336

row,Sequence,PBM E-score
1,AGAATGCT,-0.168
2,AGGGATAG,-0.208
3,AGCTTTCG,0.105
4,CGGAAGCA,0.332
5,CGGAATCA,0.306
6,AGTCTGAG,-0.14
7,CCGAAAAA,0.371
8,ACTTTCTA,-0.0235
9,CCGCTGCG,-0.122
10,AAGGTTGG,-0.24
11,TTACGCAA,0.0884
12,ATGCATTA,0.0989
13,TAGCCGAA,0.276
14,AAATATAG,0.189
15,CAGGGGAA,-0.196
16,GGGATAAC,-0.0432
17,AGCTTAAT,0.201
18,CCGGTCCA,0.0407
19,TCACGGCA,0.096
20,CCGCCGCC,0.0576
21,CTATTTAA,0.0903
22,CGACCACA,-0.136
23,CCGGGCCC,0.262
24,GTCCGGGA,0.342
25,AGATCGGA,0.34

row,Sequence,PBM E-score
1,AGGTTATC,-0.0359
2,GAGGCCCA,-0.319
3,CGGAACGC,0.241
4,AGGCGGTA,-0.135
5,GGGCCTTA,-0.209
6,CCCCGGAC,0.0445
7,GCCGAACC,0.323
8,CTCTCATA,-0.0704
9,AGTCCGAG,0.268
10,GTTGCCGA,0.373
11,GAAGTGGA,0.0603
12,CCTCCGGC,0.3
13,ATGCCGGC,0.399
14,CAGTTCCG,0.199
15,CAGAGCAA,0.108
16,CAGCCCTA,-0.0337
17,GACAAAAA,0.333
18,GGCCGGAC,0.294
19,CAAATCGC,-0.0704
20,GGGTCAAA,0.0026
21,CGCATGAG,-0.284
22,GGTGCCAC,-0.119
23,GGGACGAA,0.0852
24,TCGGATAA,0.379
25,TAGACCGA,0.105

row,Sequence,PBM E-score
1,CCGGCGCG,0.305
2,AAGCAGTA,-0.209
3,CCATTAAG,-0.0869
4,TCGAAGAA,-0.0488
5,AACCGACG,0.189
6,CCGGCTCA,0.362
7,GATCTGAC,-0.0541
8,CCTCCGGA,0.337
9,CCGGCTCC,0.293
10,GCGGGAAA,0.223
11,AAACGGAT,0.313
12,CATGCCTA,-0.261
13,ACAAGGTC,-0.234
14,AAAGTGCA,-0.0658
15,CGTGCGCC,0.0367
16,ATGTTCCG,0.347
17,ATCAGCAG,0.0226
18,ACGGCGCC,0.122
19,ACATCCTG,0.0484
20,AGGAAATC,0.0763
21,TATATTAA,0.274
22,ATTCCGCG,0.242
